The source made the active and inactive calls.
What was measured:
[1] = molecular target: Albumin (Bos taurus) (UniProt P02769); test: bovine serum albumin binders on microarray, profiling panel, artefact control for SMM control protein annotation, biochemical, small-molecule microarray, Alexa647 label, 635/667 nm fluorescence (AID 1118); conditions: BSA-A647 binding, fluorescence 635 nm, higher = more signal;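 further: score merges 667 nm emission intensity and signal-to-noise per printed compound spot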
[2] = small-molecule microarray binders of probe aXIP, primary screen, biochemical, NeuroSMM set, 635/667 nm fluorescence (AID 1119); conditions: higher = more signal, called active from +8 up or from −8 down;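 further: probe is the protein aXip251-270 applied at 1 µg/mL to compound-printed slides; binding of probe to printed compounds measured as 667 nm fluorescence plus signal to noise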
[3] = small-molecule binders of probe aNOTCH3, primary screen, biochemical, small-molecule microarray, 635/667 nm fluorescence (AID 1120); conditions: higher = more signal;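 further: probe is a biotin-tagged antibody raised against NOTCH3 rather than NOTCH3 protein; score merges spot fluorescence near 667 nm with spot signal to noise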
[4] = small-molecule binders of probe aNOTCH2, primary screen, biochemical, small-molecule microarray, 635/667 nm fluorescence (AID 1121); conditions: higher = more signal;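 further: score merges feature fluorescence read at 667 nm with its signal to noise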
[5] = molecular target: Carbonic anhydrase 2 (Homo sapiens) (UniProt P00918); test: CAII small-molecule binders, profiling panel, biochemical, small-molecule microarray, Alexa647-labelled CAII (AID 1122); conditions: CAII-A647 binding fluorescence, higher = more signal
[6] = COS7 lysate on small-molecule microarray, probe aHis, 635 nm (AID 1123); conditions: COS7 cell lysate, fluorescence, higher = more signal;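 further: z-score combines 667nm fluorescence intensity with signal-to-noise per printed compound spot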
[7] = compound binding in COS7 lysate, probe aLAP1, primary screen, cell lysate, small-molecule microarray (AID 1124); conditions: probe aLAP1, fluorescence, higher = more signal;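 further: lysate comes from COS7 cells expressing LAP1 and is applied at 0.3 µg/mL; score merges spot fluorescence near 667 nm with signal-to-noise over triplicate slides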
[8] = test system: Sam68 (KHDRBS1); test: Sam68 small-molecule binders, primary screen, biochemical, small-molecule microarray, 635 nm fluorescence (AID 1125); conditions: small-molecule microarray binding, higher = more signal;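 further: score merges 667 nm channel intensity with signal to noise over triplicate slides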
[9] = test system: Chordin-like protein 2 (CHRDL2); test: CHRDL2 small-molecule binders, primary screen, biochemical, small-molecule microarray, 635 nm fluorescence (AID 1126); conditions: small-molecule microarray binding, fluorescence 635 nm; higher = more signal;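 further: printed compound slides probed with Chrdl2 protein at 4 µg/mL for 1 h at 4 C; score merges 667 nm emission intensity with signal to noise over three replicate slides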
[10] = molecular target: Concanavalin-A (Canavalia ensiformis) (UniProt P02866); test: ConA small-molecule binders, primary screen, artefact control for SMM control protein annotation, biochemical, small-molecule microarray, Alexa647 label, 635 nm (AID 1127); conditions: ConA-A647 binding fluorescence, higher = more signal;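 further: z combines 667 nm emission intensity with signal-to-noise across three replicate slides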
[11] = anti-His antibody binders, primary screen, artefact control for SMM control protein annotation, biochemical, small-molecule microarray, 635 nm fluorescence (AID 1128); conditions: anti-His Alexa647 antibody binding, higher = more signal;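 further: score merges feature fluorescence with signal-to-noise for each printed compound spot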
[12] = test system: Human papillomavirus type 1a E7 protein (residues 1-88); test: HPV1a E7 small-molecule binders, primary screen, biochemical, small-molecule microarray, residues 1-88, 635 nm (AID 1129); conditions: small-molecule microarray binding, fluorescence 635 nm; higher = more signal
[13] = molecular target: Focal adhesion kinase 1 (Homo sapiens) (UniProt Q05397); test: small-molecule microarray binders of FAK, primary screen, biochemical, 635/667 nm fluorescence, BSA, DTT (AID 1130); conditions: PTK2 binding, 635 nm fluorescence, higher = more signal;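 further: composite of spot emission at 667 nm and signal to noise over triplicate slides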
[14] = test system: Fibrinogen (Alexa647-labelled); test: fibrinogen binders on compound microarrays, profiling panel, artefact control for SMM control-protein annotation, biochemical, small-molecule microarray, 635/667 nm fluorescence (AID 1131); conditions: fibrinogen-A647 binding fluorescence, higher = more signal;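 further: z-score merges 667 nm fluorescence with per-spot signal-to-noise over triplicate slides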
[15] = molecular target: Follistatin (Homo sapiens) (UniProt P19883); test: follistatin binders on small-molecule microarrays, primary screen, biochemical, small-molecule microarray, 635/667 nm fluorescence (AID 1132); conditions: FST binding, 635 nm fluorescence, higher = more signal
[16] = molecular target: Fibroblast growth factor 2 (Homo sapiens) (UniProt P09038); test: FGF2 binders on small-molecule microarrays, primary screen, biochemical, small-molecule microarray, 635/667 nm fluorescence (AID 1133); conditions: small-molecule microarray binding, FGF2, fluorescence 635/667; higher = more signal
[17] = mitochondrial membrane potential change in A549 cells, profiling panel, cell-based, JC-1 fluorescence, basal, 24 h, 100 nL (AID 1138); conditions: higher = more signal;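 further: A549 lung adenocarcinoma cells under basal conditions with no added stimulus; test concentration not given here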
[18] = test system: Lefty1; test: Lefty1 binders on small-molecule microarrays, primary screen, biochemical, small-molecule microarray, 635/667 nm fluorescence (AID 1139); conditions: small-molecule microarray binding, fluorescence 635/667; higher = more signal
[19] = test system: wheat germ agglutinin (Triticum aestivum), Alexa647-labelled; test: wheat germ agglutinin binders on compound microarrays, profiling panel, artefact control for SMM control-protein annotation, biochemical, small-molecule microarray, 635/667 nm fluorescence (AID 1140); conditions: WGA-A647 binding, 635 nm fluorescence, higher = more signal;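 further: score merges 667 nm feature emission with signal to noise over triplicate slides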
[20] = molecular target: Luciferin 4-monooxygenase (Photinus pyralis) (UniProt P08659); test: firefly luciferase enzyme inhibitors, primary screen, biochemical, luminescence, purified enzyme, 2006 set (AID 1141); conditions: SteadyGlo luminescence, 30 min, higher = more signal, called active from +8 up or from −8 down;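 further: cell-free assay with purified firefly luciferase at 100 ng per well in PBS; test concentration not given here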
Sequence of Luciferin 4-monooxygenase (Photinus pyralis) (P08659 whole entry, looked up): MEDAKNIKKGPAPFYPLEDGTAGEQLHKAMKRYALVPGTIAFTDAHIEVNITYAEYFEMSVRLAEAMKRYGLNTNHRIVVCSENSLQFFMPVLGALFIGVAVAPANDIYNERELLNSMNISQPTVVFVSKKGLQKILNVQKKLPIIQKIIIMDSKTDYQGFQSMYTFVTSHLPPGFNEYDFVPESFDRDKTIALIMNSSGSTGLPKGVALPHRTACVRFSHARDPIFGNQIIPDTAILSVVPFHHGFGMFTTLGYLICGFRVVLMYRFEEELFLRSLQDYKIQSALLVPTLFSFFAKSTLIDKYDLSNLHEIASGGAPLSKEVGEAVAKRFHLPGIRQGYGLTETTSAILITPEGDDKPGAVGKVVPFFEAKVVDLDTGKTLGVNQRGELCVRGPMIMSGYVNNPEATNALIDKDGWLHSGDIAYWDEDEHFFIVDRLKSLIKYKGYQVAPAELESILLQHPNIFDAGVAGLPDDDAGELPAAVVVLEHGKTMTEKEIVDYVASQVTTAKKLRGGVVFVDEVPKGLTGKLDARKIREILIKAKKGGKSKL

Sequence of Focal adhesion kinase 1 (Homo sapiens) (Q05397 whole entry, looked up): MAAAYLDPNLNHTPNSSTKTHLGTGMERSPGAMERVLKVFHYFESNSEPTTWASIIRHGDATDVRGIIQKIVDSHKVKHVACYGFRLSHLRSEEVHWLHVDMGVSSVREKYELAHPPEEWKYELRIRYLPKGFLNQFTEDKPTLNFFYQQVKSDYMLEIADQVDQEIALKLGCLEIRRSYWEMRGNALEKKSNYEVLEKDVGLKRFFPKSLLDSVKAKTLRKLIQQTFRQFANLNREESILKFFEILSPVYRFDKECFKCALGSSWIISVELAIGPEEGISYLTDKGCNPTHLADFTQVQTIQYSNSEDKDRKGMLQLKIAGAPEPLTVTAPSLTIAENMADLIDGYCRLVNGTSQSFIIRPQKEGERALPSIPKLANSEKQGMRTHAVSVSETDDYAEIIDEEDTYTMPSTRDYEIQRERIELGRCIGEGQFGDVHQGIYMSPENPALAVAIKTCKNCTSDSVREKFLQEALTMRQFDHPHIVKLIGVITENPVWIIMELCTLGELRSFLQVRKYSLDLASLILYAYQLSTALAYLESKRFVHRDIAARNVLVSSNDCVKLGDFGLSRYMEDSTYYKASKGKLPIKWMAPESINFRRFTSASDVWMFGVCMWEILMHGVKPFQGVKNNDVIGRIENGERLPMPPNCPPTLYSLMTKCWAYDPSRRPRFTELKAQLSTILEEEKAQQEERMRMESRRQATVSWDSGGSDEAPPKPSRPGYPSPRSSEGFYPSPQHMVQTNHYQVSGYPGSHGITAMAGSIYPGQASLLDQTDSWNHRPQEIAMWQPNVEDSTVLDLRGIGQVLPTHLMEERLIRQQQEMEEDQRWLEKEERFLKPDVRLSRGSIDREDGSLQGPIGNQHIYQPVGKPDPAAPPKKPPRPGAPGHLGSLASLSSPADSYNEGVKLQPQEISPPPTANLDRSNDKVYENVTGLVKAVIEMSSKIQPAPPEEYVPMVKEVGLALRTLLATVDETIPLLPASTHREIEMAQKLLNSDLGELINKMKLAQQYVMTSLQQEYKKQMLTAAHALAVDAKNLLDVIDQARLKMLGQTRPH
Sequence of Albumin (Bos taurus) (P02769 whole entry, looked up): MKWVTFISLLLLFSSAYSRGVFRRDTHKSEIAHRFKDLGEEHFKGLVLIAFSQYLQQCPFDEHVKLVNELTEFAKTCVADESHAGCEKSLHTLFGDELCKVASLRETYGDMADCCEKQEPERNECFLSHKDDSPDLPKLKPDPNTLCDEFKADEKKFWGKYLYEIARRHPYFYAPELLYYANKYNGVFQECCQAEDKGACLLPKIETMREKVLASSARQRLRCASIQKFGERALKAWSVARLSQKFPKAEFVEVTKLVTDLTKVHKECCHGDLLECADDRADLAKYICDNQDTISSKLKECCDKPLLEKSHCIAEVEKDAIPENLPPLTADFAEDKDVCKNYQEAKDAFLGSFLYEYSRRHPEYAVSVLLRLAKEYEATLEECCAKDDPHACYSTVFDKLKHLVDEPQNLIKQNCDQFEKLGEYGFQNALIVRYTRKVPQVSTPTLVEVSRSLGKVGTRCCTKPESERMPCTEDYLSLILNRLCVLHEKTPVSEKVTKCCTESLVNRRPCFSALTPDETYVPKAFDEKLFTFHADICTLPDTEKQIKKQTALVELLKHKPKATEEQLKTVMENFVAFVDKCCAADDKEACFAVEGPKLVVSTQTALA
Sequence of Follistatin (Homo sapiens) (P19883 whole entry, looked up): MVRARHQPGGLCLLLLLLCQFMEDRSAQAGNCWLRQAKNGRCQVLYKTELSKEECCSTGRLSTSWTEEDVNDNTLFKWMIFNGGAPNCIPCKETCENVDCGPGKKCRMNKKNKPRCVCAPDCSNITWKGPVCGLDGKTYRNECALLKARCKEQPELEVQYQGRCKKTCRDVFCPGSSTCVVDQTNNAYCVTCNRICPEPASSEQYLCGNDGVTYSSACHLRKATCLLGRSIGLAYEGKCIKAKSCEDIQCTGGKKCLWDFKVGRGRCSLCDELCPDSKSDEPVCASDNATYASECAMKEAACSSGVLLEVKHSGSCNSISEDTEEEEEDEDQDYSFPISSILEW
Sequence of Fibroblast growth factor 2 (Homo sapiens) (P09038 whole entry, looked up): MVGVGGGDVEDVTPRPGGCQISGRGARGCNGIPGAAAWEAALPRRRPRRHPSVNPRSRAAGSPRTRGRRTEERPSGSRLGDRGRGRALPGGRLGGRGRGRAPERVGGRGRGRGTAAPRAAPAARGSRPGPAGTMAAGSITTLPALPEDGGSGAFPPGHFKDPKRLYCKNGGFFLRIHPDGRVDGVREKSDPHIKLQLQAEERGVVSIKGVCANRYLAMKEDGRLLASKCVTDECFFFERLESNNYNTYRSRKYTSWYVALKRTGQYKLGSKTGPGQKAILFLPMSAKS
Sequence of Concanavalin-A (Canavalia ensiformis) (P02866 whole entry, looked up): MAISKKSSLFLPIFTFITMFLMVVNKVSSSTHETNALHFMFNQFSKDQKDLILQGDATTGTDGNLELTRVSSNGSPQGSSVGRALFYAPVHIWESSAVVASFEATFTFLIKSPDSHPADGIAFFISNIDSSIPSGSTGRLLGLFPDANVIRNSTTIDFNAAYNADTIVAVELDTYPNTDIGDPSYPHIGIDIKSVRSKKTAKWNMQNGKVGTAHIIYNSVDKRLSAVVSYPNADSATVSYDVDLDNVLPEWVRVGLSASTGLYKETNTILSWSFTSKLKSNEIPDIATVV

Compound | composite z-score [1] | composite Z-score [2] | composite z-score [3] | composite z-score [4] | composite z-score [5] | composite z-score [6] | composite z-score [7] | composite z-score [8] | composite z-score [9] | composite z-score [10] | composite z-score [11] | composite z-score [12] | composite z-score [13] | composite z-score [14] | composite z-score [15] | composite z-score [16] | z-score [17] | composite z-score [18] | composite z-score [19] | z-score [20]
Cc1ccc(S[C@]2(C(=O)NCc3ccccc3)CC(=O)N(C3CCCCC3)[C@@H]2c2ccc(CO)cc2I)cc1 | 0.0863 | -0.0202 (inactive) | 0.0301 | -0.133 | 0.459 | 2.13 | 0.658 | 1.23 | 0.338 | 1.14 | 0.731 | 0.872 | 0.25 | 0.773 | 0.382 | 0.904 | 1.3 | -0.0294 | 0.68 | -0.421 (inactive)
COc1cc2c(cc1O)C(c1cccs1)N(Cc1cc3c(cc1Br)OCO3)CC2 (stereo not given) | 0.794 | 0.715 (inactive) | 0.0438 | -0.0397 | 0.723 | 2.92 | 1.03 | 1.04 | 0.417 | 1.12 | 1.83 | 1.28 | 0.822 | 0.976 | 1.08 | 0.75 | -1.56 | 0.556 | 0.544 | -0.657 (inactive)
COC(=O)[C@@]1(Cc2ccccc2)[C@H]2c3cc(C(=O)N(C)C)n(Cc4ccc(C)o4)c3C[C@H]2CN1C(=O)c1ccccc1 | 0.874 | 0.173 (inactive) | 1.25 | 0.618 | 0.753 | 1.93 | 0.673 | 1.12 | -1.06 | 0.354 | 2.6 | 1.21 | 1.73 | 0.705 | 0.764 | 0.188 | -0.0901 | -0.566 | 1.26 | 0.429 (inactive)
O=C1N(CCS(=O)(=O)c2ccccc2)c2ccccc2[C@H]2OC(c3ccc(OCCCO)cc3)=N[C@@]12Cc1ccccc1 | -0.154 | 1.47 (inactive) | 0.146 | 0.087 | 0.555 | 2.93 | 0.991 | 1.29 | 1.4 | 1.14 | 2.15 | 0.936 | 0.548 | 0.587 | 1.54 | 1.75 | 1.08 | 0.476 | 0.943 | -8.53 (active)
COc1cccc(C)c1NC(=O)O[C@H]1[C@H](OC(=O)Nc2ccc3c(c2)OCO3)[C@@H](OC(=O)Nc2ccc3c(c2)OCO3)[C@@H](OC)O[C@@H]1CO | 0.48 | 0.525 (inactive) | 0.508 | -0.0714 | 0.43 | 2.53 | 1.29 | 1.29 | 0.492 | 0.66 | 0.4 | 1.25 | 1.09 | 0.988 | 1.28 | 0.887 | -0.588 | 1.28 | 1.15 | -5.18 (inactive)
